Structures can show the parent of a compound that is named as a salt. A number with no mark means an inactive call.
Experiments:
[1] = system: Plasmodium falciparum NF54/iGP1_RE9H ulg8 stage V gametocytes; assay: gametocyte viability (luciferase signal relative to DMSO control) (% of DMSO control); higher = less gametocytocidal activity, active = 50 or less; details: exposure time: 72 h
Protocol: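 Synchronous P. falciparum NF54/iGP1_RE9H ulg8 mature stage V gametocytes (day 12) were exposed to Cayman Epigenetics Screening Library compounds at 10 µM or 1 µM for 72 h at 37 °C. Viability was read as RE9H luciferase bioluminescence, normalised to DMSO plate controls (100%); 50 µM methylene blue was the positive control.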

[2] = system: Plasmodium falciparum NF54/iGP1_RE9H ulg8 stage V gametocytes; assay: gametocyte viability (luciferase signal relative to DMSO control) (% of DMSO control); higher = less gametocytocidal activity, active = 50 or less; details: exposure time: 72 h; remark: listed apart in the source
Outline: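 Compounds from 10 mM DMSO stocks were spotted at nanolitre scale into 96-well plates, and day-12 stage V NF54/iGP1_RE9Hulg8 gametocytes (~2.5% gametocytemia, 3% hematocrit; medium with 0.5% Albumax II) were added to reach 10 µM or 1 µM, one well per concentration. The plates were kept at 37 °C for 72 h. Luminescence was then read on an IVIS Lumina II after mixing 90 µl of culture with 10 µl D-luciferin (30 mg/ml). Viability values are relative to the plate's mean DMSO vehicle signal.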

Structure (SMILES)	gametocyte viability ([1]; concentration: 1 µM)	gametocyte viability ([1]; concentration: 10 µM)	gametocyte viability ([2]; concentration: 1 µM)	gametocyte viability ([2]; concentration: 10 µM)
CCCCOc1ccc(CC(=O)NO)cc1 [Bufexamac]	85	94.8	–	–
COc1cccc2c1c(O)c(C(=O)N(C)c1ccc(C(F)(F)F)cc1)c(=O)n2C [Tasquinimod]	83.1	82.9	–	–
O=C(O)CNC(=O)C(=O)O [N-Oxalylglycine]	87.3	85.3	–	–
COc1nnc2ccc(N3CCC(c4ccc(OCCN5CCN(C)C(=O)[C@H]5C)cc4)CC3)nn12	93.3	90.3	–	–
O=C(CCCCCCC(=O)Nc1ccccc1)NO	86.4	56.2	–	–
O=C(O)CCCc1ccccc1 [Sodium 4-Phenylbutyrate]	90.4	89.2	–	–
COc1cc(Br)c(Nc2nc(-c3c(C)nc4ncccn34)cs2)c(Br)c1	94.5	93.6	–	–
COc1cc2c(NC3CCN(C)CC3)nc(N3CCCN(C)CC3)nc2cc1OCCCN(C)C	89.8	84	–	–
Nc1nc(=S)c2[nH]cnc2[nH]1 [6-Thioguanine]	90.1	94.6	–	–
CC(C(=O)Nc1cccc(/N=C/c2c(O)ccc3ccccc23)c1)c1ccccc1 (configuration not stated) [Salermide]	88.8	88.4	–	–
COc1cc(C#N)ccc1S(=O)(=O)Nc1ccc2c(c1)cc(C)c(=O)n2C	86.6	91.4	–	–
CC(C)(C)c1cc(C=C(C#N)C(N)=S)cc(C(C)(C)C)c1O	–	–	103	102
N#CC(=C(/N)Sc1ccccc1N)/C(C#N)=C(\N)Sc1ccccc1N	–	–	94.3	95.9
Cn1cc(-c2ccc3nnc(C(F)(F)c4ccc5ncccc5c4)n3n2)cn1	–	–	98.2	118
CN1CCN(CCOc2cc(OC3CCOCC3)c3c(Nc4c(Cl)ccc5c4OCO5)ncnc3c2)CC1 [Saracatinib (AZD0530)]	–	–	94.4	92.2
CCCS(=O)(=O)Nc1ccc(F)c(C(=O)c2c[nH]c3ncc(Cl)cc23)c1F	–	–	102	107
CS(=O)(=O)CCNCc1ccc(-c2ccc3ncnc(Nc4ccc(OCc5cccc(F)c5)c(Cl)c4)c3c2)o1 [Lapatinib Ditosylate (Tykerb)]	–	–	102	98.2
Cc1ccc(S(=O)(=O)Nc2nc3ccccc3nc2Nc2ccc3nsnc3c2)cc1	–	–	87.4	103
O=C1NC(=O)/C(=C/c2ccc3c(c2)OC(F)(F)O3)S1	–	–	103	106
Cc1cc(Nc2cc(CN3CCOCC3)c3nc(C)c(Cc4ccc(Cl)cc4F)n3n2)n[nH]1	–	–	95.6	97.8
Cc1cnc(Nc2ccc(N3CCN(C)CC3)cc2)nc1Nc1cccc(S(=O)(=O)NC(C)(C)C)c1	–	–	91.9	66.6
O=C(O)c1cc(N(Cc2ccccc2O)Cc2cc(O)ccc2O)ccc1O [Lavendustin A]	–	–	98.5	99.4
Cc1cc2ncc(-c3ccccc3)nc2cc1C	–	–	91.2	70.6
C=CC(=O)N1CCC[C@@H](n2nc(-c3ccc(Oc4ccccc4)cc3)c3c(N)ncnc32)C1	–	–	106	104
O=C(Cc1ccc(-c2ccc(OCCN3CCOCC3)cc2)cn1)NCc1ccccc1	–	–	99.7	113
COc1cc2nccc(Oc3ccc(NC(=O)Nc4ccc(F)cc4F)c(F)c3)c2cc1OC	–	–	94.9	85

Structure (SMILES)	gametocyte viability ([1]; concentration: 1 µM)	gametocyte viability ([1]; concentration: 10 µM)	gametocyte viability ([2]; concentration: 1 µM)	gametocyte viability ([2]; concentration: 10 µM)
Oc1cccc(-c2nc(N3CCOCC3)c3oc4ncccc4c3n2)c1	–	–	115	111
CCS(=O)(=O)c1cccc(-c2cc(C(=O)NC3CCN(C)CC3)c(C)c3[nH]c4ncc(C)cc4c23)c1	–	–	106	84.2
Cn1cc(-c2ccc3nnc(Sc4ccc5ncccc5c4)n3n2)cn1	–	–	99.7	88.7
COc1cc(Nc2ncc(F)c(Nc3ccc4c(n3)N(COP(=O)(O)O)C(=O)C(C)(C)O4)n2)cc(OC)c1OC	–	–	95.1	101
COC(=O)Nc1ccc(-c2nc(N3CCOCC3)c3cnn(C4CCN(Cc5cccnc5)CC4)c3n2)cc1	–	–	115	117
C=CC(=O)c1ccc2ccccc2c1	–	–	101	106
CN([C@@H](Cc1ccc(OS(=O)(=O)c2cccc3cnccc23)cc1)C(=O)N1CCN(c2ccccc2)CC1)S(=O)(=O)c1cccc2cnccc12	–	–	93.8	81.8
CN(C)c1ccc(-c2nc3ncc(Cl)c(N4CCN(CC(=O)Nc5nccs5)CC4)c3[nH]2)cc1	–	–	82.4	101
Cn1cc(C2=C(c3ccc(Cl)cc3Cl)C(=O)NC2=O)c2ccccc21	–	–	97.8	112
C[C@@H](Oc1cc(-c2cnn(C3CCNCC3)c2)cnc1N)c1c(Cl)ccc(F)c1Cl	–	–	88.7	30.2 (active)
Cc1nc(Nc2ncc(C(=O)Nc3c(C)cccc3Cl)s2)cc(N2CCN(CCO)CC2)n1	–	–	95.3	87.3
C[C@@H]1CCN(C(=O)CC#N)C[C@@H]1N(C)c1ncnc2[nH]ccc12	–	–	107	110
Cn1c(Nc2ccc(C(F)(F)F)cc2)nc2cc(Oc3ccnc(-c4ncc(C(F)(F)F)[nH]4)c3)ccc21	–	–	103	104
CO[C@H]1C[C@@H]2CC[C@@H](C)[C@@](O)(O2)C(=O)C(=O)N2CCCC[C@H]2C(=O)O[C@H]([C@H](C)C[C@@H]2CC[C@@H](OC(=O)C(C)(CO)CO)[C@H](OC)C2)CC(=O)[C@H](C)/C=C(\C)[C@@H](O)[C@@H](OC)C(=O)[C@H](C)C[C@H](C)/C=C/C=C/C=C/1C [Temsirolimus (Torisel)]	–	–	93.9	88.4
C=CC(=O)Nc1cccc(Sc2nc(Nc3ccc(N4CCN(C)CC4)cc3)ncc2Cl)c1	–	–	87.2	72.7
C=CC(=O)Nc1cccc(Oc2nc(Nc3ccc(N4CCN(C)CC4)cc3OC)ncc2Cl)c1	–	–	91.9	97.3
COc1cc2c(Oc3ccc4[nH]c(C)cc4c3F)ncnc2cc1OCCCN1CCCC1 [Cediranib (AZD2171)]	–	–	88.6	90.7
Oc1cc(O)cc(/C=C/c2ccc(O)c(O)c2)c1 [Piceatannol]	–	–	70.4	38.4 (active)
O=C(O)c1ccc2nc(-c3ccccc3)c(-c3ccccc3)nc2c1	–	–	98.6	95.2
COC(=O)Nc1ccc(-c2nc(N3CCOCC3)c3cnn(C4CCN(C(=O)OC)CC4)c3n2)cc1	–	–	97.3	97.2
Cc1ccc(NC(=O)c2ccc(CN3CCN(C)CC3)cc2)cc1Nc1nccc(-c2cccnc2)n1 [Imatinib Mesylate]	–	–	108	111
CNC(=O)Nc1ccc(-c2nc(N3CC4CCC(C3)O4)c3cnn(C4CCC5(CC4)OCCO5)c3n2)cc1	–	–	103	108
Cc1cc(Nc2cc(N3CCN(C)CC3)nc(/C=C/c3ccccc3)n2)n[nH]1	–	–	90.7	71.4
NC(=O)c1ccc(-c2nc(-c3ccccn3)c(-c3ccc4c(c3)OCO4)[nH]2)cc1	–	–	101	125
CN(c1ncccc1CNc1nc(Nc2ccc3c(c2)CC(=O)N3)ncc1C(F)(F)F)S(C)(=O)=O	–	–	117	112
